Growth inhibition data for five compounds are collected here from PubChem BioAssay (NCI).

Compounds without any hit were thinned out: in the full panel of roughly 79,000, 15% have a hit. Active and inactive are the calls of the source. Cut-off read from the data, not from the text of the source: active = growth inhibition above about 70%; inactive = the rest.

A short description of assay [1]: NCI Yeast Anticancer Drug Screen. Data for the rad50 strain (AID 155).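 Note: 0% = growth of vehicle-only cultures of the same strain.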 The following applies: S. cerevisiae rad50 strain growth inhibition, stronger effect = higher value. The gist of the method: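 A DNA repair-deficient yeast mutant serves as the test organism; compound-induced growth inhibition is calculated against vehicle-treated cells.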
A short description of assay [2]: NCI Yeast Anticancer Drug Screen. Data for the mec2-1 strain (AID 157). The following applies: S. cerevisiae mec2-1 strain, stronger effect = higher value. The gist of the method: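 Growth inhibition is read against vehicle-treated controls after compound exposure of the mec2-1 yeast strain, which is defective in DNA damage repair or cell cycle control.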
Assay [3] can be described thus: NCI Yeast Anticancer Drug Screen. Data for the sgs1 mgt1 strain (AID 161).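 Note: 0% = growth of cultures given vehicle only.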 The following applies: S. cerevisiae sgs1 mgt1 strain, stronger effect = higher value. Put shortly:
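Percent growth inhibition was derived by comparing compound-exposed mutant yeast with vehicle-exposed cultures. The strain carries alterations in DNA damage repair.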

Assay [4] in a line: NCI Yeast Anticancer Drug Screen. Data for the cln2 rad14 strain (AID 165).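 Note: 0% = growth equal to vehicle treated cultures.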 The following applies: S. cerevisiae cln2 rad14 strain, stronger effect = higher value. The gist of the method:
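Growth inhibition, relative to vehicle-treated controls, is the read-out. The test organism is a yeast strain with defined genetic alterations, cln2 rad14.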

Assay [5] in a line: NCI Yeast Anticancer Drug Screen. Data for the bub3 strain (AID 167). The following applies: S. cerevisiae bub3 mutant strain, stronger effect = higher value. The gist of the method: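 Inhibition values come from growth of compound-treated mutant yeast normalised to vehicle-treated controls.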
Assay [6] is described as follows: NCI Yeast Anticancer Drug Screen. Data for the mlh1 rad18 strain (AID 175). The following applies: S. cerevisiae mlh1 rad18 strain growth inhibition, stronger effect = higher value. The gist of the method:
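Cells of a genetically altered yeast strain, deficient in DNA damage repair, were treated with compound. Their growth was then compared with that of vehicle-treated cultures to give inhibition.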

Setting [7] is: at 5.0 µM (retest, dose inferred, filed as 0.5).
[8] abbreviates: at 50.0 µM (retest, dose inferred, filed as 5.0).

Take `Cc1ccccc1N1C(=O)c2ccccc2C1=O`: the growth inhibition in assay [1] (setting [7]) is 1% (inactive); in assay [1] (setting [8]), 8% (inactive); in assay [1] (at 50.0 µM), 61.1% (inactive); in assay [2] (setting [7]), -6% (inactive); in assay [2] (setting [8]) it was 11% (inactive); in assay [2] (at 50.0 µM) it was 98.8% (active). The growth inhibition in assay [3] (setting [7]) is 1% (inactive); in assay [3] (setting [8]), 7% (inactive); in assay [3] (at 50.0 µM), 90.1% (active); in assay [4] (setting [7]), 6% (inactive); in assay [4] (setting [8]) it was 9% (inactive); in assay [4] (at 50.0 µM), 83.3% (active). Also, the growth inhibition was 1% (inactive) in assay [5] (setting [7]); 16% (inactive) in assay [5] (setting [8]); 98.2% (active) in assay [5] (at 50.0 µM); 0% (inactive) in assay [6] (setting [7]); 8% (inactive) in assay [6] (setting [8]); 84% (active) in assay [6] (at 50.0 µM).
Take `CC/C(=C(/CC)c1ccc([O-])cc1)c1ccc([O-])cc1.CC/C(=C(\CC)c1ccc([O-])cc1)c1ccc([O-])cc1.O=C([CH-]C(=O)c1ccccc1)c1ccccc1.O=C([CH-]C(=O)c1ccccc1)c1ccccc1.O=C([CH-]C(=O)c1ccccc1)c1ccccc1.O=C([CH-]C(=O)c1ccccc1)c1ccccc1.[Ti+4].[Ti+4]`: the growth inhibition was 84% (active) in assay [1] (setting [7]); 96% (active) in assay [1] (setting [8]); 77.3% (active) in assay [1] (at 50.0 µM); 97% (active) in assay [2] (setting [7]); 97% (active) in assay [2] (setting [8]); 84% (active) in assay [2] (at 50.0 µM). The growth inhibition in assay [3] (setting [7]) was 97% (active); in assay [3] (setting [8]) it was 96% (active); in assay [3] (at 50.0 µM), 84.4% (active); in assay [4] (setting [7]) it was 94% (active); in assay [4] (setting [8]) it was 96% (active); in assay [4] (at 50.0 µM), 80% (active). The growth inhibition was 98% (active) in assay [5] (setting [7]); 88% (active) in assay [5] (setting [8]); 60.9% (inactive) in assay [5] (at 50.0 µM); 94% (active) in assay [6] (setting [7]); 93% (active) in assay [6] (setting [8]); 80% (active) in assay [6] (at 50.0 µM).
In the case of `Cc1cc(=O)[nH]c2cc3oc4ccccc4c3cc12`, the growth inhibition was 30% (inactive) in assay [1] (setting [7]); 94% (active) in assay [1] (setting [8]); 95.2% (active) in assay [1] (at 50.0 µM); -5% (inactive) in assay [2] (setting [7]); 39% (inactive) in assay [2] (setting [8]); 32.4% (inactive) in assay [2] (at 50.0 µM). The growth inhibition in assay [3] (setting [7]) is 11% (inactive); in assay [3] (setting [8]) it was 40% (inactive); in assay [3] (at 50.0 µM), 17.6% (inactive); in assay [4] (setting [7]) it was 9% (inactive); in assay [4] (setting [8]), 36% (inactive); in assay [4] (at 50.0 µM) it was 68.1% (inactive). The growth inhibition in assay [5] (setting [7]) is -13% (inactive); in assay [5] (setting [8]), 45% (inactive); in assay [5] (at 50.0 µM), 81% (active); in assay [6] (setting [7]), 23% (inactive); in assay [6] (setting [8]), 80% (active); in assay [6] (at 50.0 µM) it was 78.9% (active).
Take `Oc1cc(Br)cc2cccnc12`: the growth inhibition was 99% (active) in assay [1] (setting [7]); 99% (active) in assay [1] (setting [8]); 87.7% (active) in assay [1] (at 50.0 µM); 98% (active) in assay [2] (setting [7]); 99% (active) in assay [2] (setting [8]); 92% (active) in assay [2] (at 50.0 µM). For the same compound, the growth inhibition in assay [3] (setting [7]) is 98% (active); in assay [3] (setting [8]) it was 99% (active); in assay [3] (at 50.0 µM), 84.3% (active); in assay [4] (setting [7]) it was 99% (active); in assay [4] (setting [8]), 99% (active); in assay [4] (at 50.0 µM) it was 89.5% (active). In addition, the growth inhibition in assay [5] (setting [7]) is 99% (active); in assay [5] (setting [8]) it was 99% (active); in assay [5] (at 50.0 µM) it was 88.7% (active); in assay [6] (setting [7]) it was 99% (active); in assay [6] (setting [8]), 99% (active); in assay [6] (at 50.0 µM), 83.8% (active).
For `O=C(O)/C(=C\c1ccc(O)cc1)c1cccc2ccccc12`, the growth inhibition is 31% (inactive) in assay [1] (setting [7]); 18% (inactive) in assay [1] (setting [8]); 45.3% (inactive) in assay [1] (at 50.0 µM); -2% (inactive) in assay [2] (setting [7]); 36% (inactive) in assay [2] (setting [8]); 37.6% (inactive) in assay [2] (at 50.0 µM). Further, the growth inhibition is -2% (inactive) in assay [3] (setting [7]); 12% (inactive) in assay [3] (setting [8]); 5.5% (inactive) in assay [3] (at 50.0 µM); 3% (inactive) in assay [4] (setting [7]); 27% (inactive) in assay [4] (setting [8]); 76.2% (active) in assay [4] (at 50.0 µM). Moreover, the growth inhibition in assay [5] (setting [7]) was -21% (inactive); in assay [5] (setting [8]) it was 22% (inactive); in assay [5] (at 50.0 µM) it was 61.5% (inactive); in assay [6] (setting [7]), -4% (inactive); in assay [6] (setting [8]), 49% (inactive); in assay [6] (at 50.0 µM), 48% (inactive).
